TRPML1 blocker: inhibitors of human TRPML1 channel; Q9GZU1; TRPML1-inducible cells, Ca2+ dye fluorescence, FDSS; active compounds read low; inhibition of EC80 agonist-evoked calcium signal; activity change, negative = inhibition, % (test concentration not listed); 0.02% of 390,000 active; AID 624415; in the data active = activity change below about -50%; inconclusive = between about -30% and that limit;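 note: stimulus is agonist 54-4 at its EC80 concentration; % is set by controls: 0 for no effect and ±100 for the full control effect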
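TRPML1-DL cells, Tet-induced overnight (~16 h, 37 °C) at 1,500 cells/well, were loaded with Ca8 no-wash dye plus quencher for 45-90 min at room temperature. Compounds were pinned during FDSS kinetic reading; agonist 54-4 at EC80 (4 uM final) then added.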
TRHR agonist-1: TRH receptor (human) agonism. TRHR cells, calcium flux fluo-8, FDSS agonist mode. activation, % at 2 µM. 0.18% of 360,000 active; in the data active = activation above about 30%; note: 0% is about no effect
Target sequence (P34981 whole entry, looked up): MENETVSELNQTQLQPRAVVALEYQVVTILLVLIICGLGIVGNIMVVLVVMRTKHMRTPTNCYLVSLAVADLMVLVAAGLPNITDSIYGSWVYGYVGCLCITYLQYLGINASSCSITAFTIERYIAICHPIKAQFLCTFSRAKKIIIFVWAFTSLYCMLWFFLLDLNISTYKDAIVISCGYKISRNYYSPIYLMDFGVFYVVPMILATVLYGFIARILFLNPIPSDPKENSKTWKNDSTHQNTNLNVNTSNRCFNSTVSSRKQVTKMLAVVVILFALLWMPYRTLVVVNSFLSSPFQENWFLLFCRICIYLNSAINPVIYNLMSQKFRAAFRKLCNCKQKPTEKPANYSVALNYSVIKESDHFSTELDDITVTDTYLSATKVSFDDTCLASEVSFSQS
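Read-out: compound-evoked intracellular calcium rise in TRHR cells, fluo-8 dye, kinetic FDSS fluorescence at 1 s/cycle following a 10-cycle baseline. Cells cultured overnight before dye loading (30 min–1.5 h, RT).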
TRHR enhancer-1: TRH receptor (human) allosteric enhancement. P34981. TRHR cells, fluo-8 calcium fluorescence, EC20 TRH enhancement. enhancement, % at 2 µM. 0.66% of 360,000 active. AID 493056; in the data active = enhancement above about 30%; note: 0% is about no effect
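TRHR-expressing cells loaded with fluo-8 calcium dye were read kinetically (ex 480/em 530) during compound addition, then stimulated with an EC20 of TRH (10 nM final). Enhancement of the Gq-mediated intracellular calcium response was scored.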
TSG101-PTAP inh: blocks PTAP/TSG101 interaction to inhibit HIV-1 budding | Q99816 | Fluorescence polarization, FITC-PTAP peptide / Tsg101 binding | Potency, µM (highest dose often 115 µM), inactives show at the top dose activity change, negative = inhibition, most hits filed as inhibitors | 340,000 tested, under 10 active | AID 493005; active = well fitted inhibition curve with a large enough effect in the main read-out, with a control signal flat, not every such curve was filed as active; inconclusive = small, poorly fitted or top-dose-only effect, or effect the other way, or a change in a side signal; inactive = no such curve, though single readings can be large or run the other way; note: potency is the fitted concentration of half-maximal effect; % of control where 0% means no effect
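Compounds were pin-transferred onto Tsg101 binding domain (10 uM final) in HEPES pH 7.5 buffer, then FITC-PTAP peptide was added at 50 nM final. After 20 min at RT, polarization reported peptide displacement across a qHTS concentration series.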
TRPML1 ag: activates the human TRPML1 channel; Q9GZU1; TRPML1-expressing cells, Ca2+ dye fluorescence, FDSS; activation, % (no concentration beside the values); 0.12% of 410,000 active; AID 624414; in the data active = activation above about 50%; inconclusive = mostly about 30% to 49%; note: 0% is about no effect
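In this qHTS format, compounds were pin-transferred onto Ca8-dye-loaded TRPML1-DL cells induced with Tet overnight, and intracellular Ca2+ fluorescence was recorded kinetically for 110 s after a 10 s baseline. A subsequent 4uM final 54-4 (EC80) addition followed by a second 110 s read served as the antagonist phase.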
TRHR enhancer-2: human TRH receptor allosteric enhancement confirmation. TRH receptor cell assay, enhancer confirmation qHTS. shares compounds with TRHR enhancer-1. activity change, negative = inhibition, % at 46.1 µM. 970 tested, under 10 active. AID 493076;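 note: compound effect scored on response to added TRH at EC20 of 10 nM; 0% is about no effect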
TRHR agonist-2: human TRH receptor agonism confirmation | Potency, µM (doses to about 46.1 µM), without a hit: top-dose activation, usual class: activators | 8% of 970 active | TRHR-expressing cells, agonist activation read-out | AID 493078 | shares compounds with TRHR enhancer-1; note: potency is the fitted concentration of half-maximal effect; 0% is about no effect; nearly all actives have a fitted effect of over 75% in size
Numbers without * were called inactive; ? = inconclusive; . = not tested or not shown. An excerpt weighted towards active compounds, which were near 0.81% of everything screened. Unless noted, calls come from the whole dose curve; as a rule, active = well fitted curve in the direction sought with a large enough effect; inconclusive = small, poorly fitted or top-dose-only effect, or another doubt; inactive = no such curve, though single readings can be large; an effect the other way counts as inactive or inconclusive.

SMILES	TRPML1 blocker	TRHR agonist-1	TRHR enhancer-1	TSG101-PTAP inh	TRPML1 ag	TRHR enhancer-2	TRHR agonist-2
O=C(C[n+]1ccnc2ccccc21)c1ccc(Br)cc1	.	.	.	.	-1	.	.
CCOc1ccc(NC(=O)Nc2nc3ccc(S(C)(=O)=O)cc3s2)cc1	-6	1	58*	-2%	-1	-1	-1%
CC(C)(C)CC(C)(C)N=C1Nc2ccc([N+](=O)[O-])cc2N[C@]12C[C@H]1CCCC(=O)N3CC[C@@H](C2)[C@@H]13	.	.	.	.	5	.	.
CC(C)C[C@H]1CN=C(N(C)C)N1CCc1cccc(F)c1	-17	.	.	0%	0	.	.
Cc1cccc(N2CCN(CCCNC(=O)Cn3ncc4c([nH]c5ccccc54)c3=O)CC2C)c1 (configuration not stated)	23	0	3	.	5	.	.
OC1C(Br)=Cc2ccccc21 (configuration not stated)	.	.	.	.	0	.	.
CCOC(=O)c1c(-c2ccc(Br)cc2)csc1NC(=O)c1ccc(F)cc1	-1	-1	3	.	-1	.	.
COc1cccc2c(=O)c3ccoc3n(C)c12	.	-1	42*	0%	.	-5	2%
COc1ccc(C(CNC(=O)c2ccc(Cl)c(NC(=O)c3cccs3)c2)N2CCCC2)cc1 (configuration not stated)	3	1	60*	-3%	0	-1	3%
CC(=O)N/N=C/c1c(C)[nH]n(-c2ccccc2)c1=O	28	-1	44*	-3%	-1	-4	5%

High-throughput results as filed in PubChem.
